The results in this text go back to PubChem BioAssay.

Assay [1] deals with Hepatitis C virus NS3 helicase. Briefly: HCV NS3 helicase inhibitors, primary screen, biochemical, fluorescence polarization, LOPAC1280 library (AID 687035; in the data active = inhibition above about 37%). Particulars: Purified HCV NS3 helicase, Cy5-dT15 ssDNA binding fluorescence polarization; stronger effect = higher value; concentration not given here. Background: In fluorescence polarisation assays a small probe gives low polarisation when free and higher when bound to something large.

A short description of assay [2]: Cy5 fluorescence quenching or enhancement artefacts, artefact control for HCV NS3 helicase inhibitor project, biochemical, LOPAC1280 (AID 687037; call rule not given here). To be noted: Cy5-DNA-NS3h complex fluorescence interference counterscreen.
Assay [3] can be described thus: sensitizers of A549 cells to miR-34 induction, primary screen, imaging, A549 dox-inducible miR-34, nuclei and caspase counts (AID 1347080). Particulars: A549 miR-34 inducible, Hoechst nuclei count, 48 h.
Assay [4] in a line: phospholipid biosynthesis inhibitors in animal cells, primary screen, cell-based, LOPAC library, screen 4 (AID 1347384; call rule not given here). To be noted: phospholipid biosynthesis inhibition screen, at 10 µM.
Assay [5] can be described thus: viability rescue of complex I mutant cybrids, primary screen, cell-based, galactose medium, ATP luminescence (AID 1645843;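 active = z-score of at least 1.8 in each of two replicates, scored against plate mean and spread of sample wells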;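 also: positive z means more ATP and so rescue of galactose-driven cybrid death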). To be noted: complex I mutant cybrid cells, 72 h, stronger effect = higher value.
A short description of assay [6]: survival rescue of mitochondrial mutant cells in low glucose, primary screen, MELAS cybrids, Rieske KO mouse fibroblasts, CellTiter-Glo (AID 1508586;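 active = mean z-score across replicates of 1.96 or higher in either the MELAS or the Rieske mutant cell line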;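 also: z relative to plate mean and SD of compound and empty wells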). On the technique in general: ATP-based viability assays read luminescence as a measure of living cells.
Assay [7] is described as follows: circadian clock period modulators, cell-based, LOPAC library, luminescence reporter (AID 2774; call rule not given here;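 also: values are relative to mean of DMSO wells on each plate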). Particulars: circadian reporter cells, at 7 µM, actives lie on both sides.
[8] abbreviates: stronger effect = lower value, cell number ratio, induced over uninduced.
Where [9] appears, read: measured here: relative caspase fold change +Dox/-Dox.
The mark [10] stands for this setting: measured here: total cells with miR-34 induction, stronger effect = lower value.
Where [11] appears, read: measured here: total cells without miR-34 induction.
The mark [12] stands for this setting: MELAS cybrid survival, CellTiter-Glo 48 h, stronger effect = higher value.
Setting [13] is: Rieske KO mouse fibroblast survival, CellTiter-Glo 72 h.

The source made the active and inactive calls.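 The calls were made as follows, unless noted: active = compounds whose cell count with miR-34 switched on is under 0.7 times the count with it off; inactive = the rest.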

A word on the inhibition: it is the relative decrease from the control value, in per cent. Consider `C=CCNc1ncnc2ccc(Br)cc12`, for which, in assay [1], the inhibition is 0% (inactive). Further, the fluorescence ratio (interference) in assay [2] was 1 (inactive). In addition, the fold change in assay [3] (setting [8]) is 0.949 (inactive); in assay [3] (setting [9]), 0.896. Moreover, the results for the cell count in assay [3] (setting [10]) and in assay [3] (setting [11]) were 7410 and 7810, respectively. Further, the outcome in assay [4] was inactive. Also, in assay [5], the z-score was -1.29 (inactive).
In the case of `CC1(C)[C@@H](O)CC[C@@]2(C)[C@H]1CC[C@]1(C)[C@H]2C(=O)C=C2[C@H]3C[C@@](C)(C(=O)O)CC[C@]3(C)CC[C@]21C`, the results for the fold change in assay [3] (setting [8]) and in assay [3] (setting [9]) were 0.897 (inactive) and 0.953, respectively. The cell count in assay [3] (setting [10]) is 7890; in assay [3] (setting [11]) it was 8800. Further, the z-score in assay [6] (setting [12]) was -0.219 (inactive); in assay [6] (setting [13]), 0.479.
`CCC(=O)O[C@@]1(C(=O)SCF)C(C)C[C@H]2[C@@H]3CC(F)C4=CC(=O)C=C[C@]4(C)[C@]3(F)C(O)C[C@@]21C` (some centres undefined): the fold change is 0.849 (inactive) in assay [3] (setting [8]) and 1.14 in assay [3] (setting [9]). Moreover, the results for the cell count in assay [3] (setting [10]) and in assay [3] (setting [11]) were 4990 and 5880, respectively. In addition, the values for the z-score in assay [6] (setting [12]) and in assay [6] (setting [13]) were -0.525 (inactive) and -0.481, respectively.
As for `Cn1nc(C(C)(C)C)cc1C(=O)NC(Cc1cccc(Cl)c1)C(=O)NCC#N` (centres undefined), the fold change in assay [3] (setting [8]) is 0.927 (inactive); in assay [3] (setting [9]) it was 0.462. In addition, the cell count in assay [3] (setting [10]) is 7540; in assay [3] (setting [11]), 8140. Further, the results for the z-score in assay [6] (setting [12]) and in assay [6] (setting [13]) were 0.131 (inactive) and 0.0966, respectively.
Take `c1ccc2c(c1)CC(N1CCN(c3cccc4c3OCCO4)CC1)C2`: the inhibition in assay [1] was -2% (inactive). Further, the fluorescence ratio (interference) in assay [2] was 1 (inactive). Moreover, the fold change is 1.01 (inactive) in assay [3] (setting [8]) and 1.01 in assay [3] (setting [9]). Besides, the cell count in assay [3] (setting [10]) amounted to 8000; in assay [3] (setting [11]), 7890. The outcome in assay [4] was inactive. Besides, the z-score in assay [5] was 0.255 (inactive).
For `OC[C@H]1OC(n2cnc3c(N[C@H]4CCC[C@@H]4O)ncnc32)[C@H](O)[C@@H]1O` (some centres undefined), the inhibition in assay [1] was -3% (inactive). The fluorescence ratio (interference) in assay [2] was 1 (inactive). Besides, the fold change is 1.03 (inactive) in assay [3] (setting [8]) and 1.86 in assay [3] (setting [9]). Moreover, the results for the cell count in assay [3] (setting [10]) and in assay [3] (setting [11]) were 10800 and 10500, respectively. Besides, in assay [4], the outcome was inactive. The z-score in assay [5] is 0.53 (inactive).
Consider `C[C@](Cc1ccc(O)c(O)c1)(NN)C(=O)O`, for which, in assay [1], the inhibition is -4% (inactive). The fluorescence ratio (interference) in assay [2] is 1 (inactive). The results for the fold change in assay [3] (setting [8]) and in assay [3] (setting [9]) were 0.947 (inactive) and 1.36, respectively. For the same compound, the cell count in assay [3] (setting [10]) is 9110; in assay [3] (setting [11]), 9620. In addition, in assay [4], the result was inactive. The z-score in assay [5] was -1.02 (inactive).
Turning to `Cc1c(CN2CCN(C(=O)C(C)O)CC2)sc2c(N3CCOCC3)nc(-c3cnc(N)nc3)nc12` (centres undefined), the fold change in assay [3] (setting [8]) is 1.11 (inactive); in assay [3] (setting [9]), 0.549. The cell count in assay [3] (setting [10]) came out at 2480; in assay [3] (setting [11]), 2230. Besides, the z-score in assay [6] (setting [12]) was 2.06 (active); in assay [6] (setting [13]), -2.39.
Regarding `C[C@]12CCC(=O)C=C1[C@@H]1C[C@@H]1[C@H]1[C@@H]3[C@@H]4C[C@@H]4[C@]4(CCC(=O)O4)[C@@]3(C)CC[C@H]12`, the fold change in assay [3] (setting [8]) is 0.956 (inactive); in assay [3] (setting [9]), 0.848. For the same compound, the cell count in assay [3] (setting [10]) was 6880; in assay [3] (setting [11]), 7200. In addition, the z-score in assay [6] (setting [12]) is -0.459 (inactive); in assay [6] (setting [13]), 0.378.
For the compound `CCN(CC)CCNC(=O)c1ccc(NS(C)(=O)=O)cc1`, the inhibition in assay [1] is -2% (inactive). Besides, the fluorescence ratio (interference) in assay [2] is 1.1 (inactive). The fold change in assay [3] (setting [8]) is 1.02 (inactive); in assay [3] (setting [9]) it was 0.826. Further, the cell count in assay [3] (setting [10]) came to 10400; in assay [3] (setting [11]), 10100. The compound was called inactive in assay [4]. Moreover, the z-score in assay [5] is 0.325 (inactive).
`COC(=O)NC(C)CNc1nccc(-c2cn(C(C)C)nc2-c2cc(Cl)cc(NS(C)(=O)=O)c2F)n1` (centres undefined): the fold change in assay [3] (setting [8]) is 0.982 (inactive); in assay [3] (setting [9]) it was 0.272. Also, the cell count stood at 5200 in assay [3] (setting [10]) and 5290 in assay [3] (setting [11]). Moreover, the z-score in assay [6] (setting [12]) was 0.61 (inactive); in assay [6] (setting [13]) it was 1.4.
As for `Cc1cc(OCCCS(C)(=O)=O)cc(C)c1-c1cccc(COc2ccc3c(c2)OCC3CC(=O)O)c1` (centres undefined), the fold change was 0.928 (inactive) in assay [3] (setting [8]) and 0.766 in assay [3] (setting [9]). The cell count in assay [3] (setting [10]) was found to be 7480; in assay [3] (setting [11]), 8070. For the same compound, the z-score in assay [6] (setting [12]) was -0.428 (inactive); in assay [6] (setting [13]) it was 0.0224.
As to `O=C(NCc1cccc(O)c1)Nc1nc(-c2ccncc2)cs1`, the fold change in assay [3] (setting [8]) was 0.899 (inactive); in assay [3] (setting [9]), 0.419. Also, the cell count amounted to 2990 in assay [3] (setting [10]) and 3330 in assay [3] (setting [11]). The z-score was 0.152 (inactive) in assay [6] (setting [12]) and -1.61 in assay [6] (setting [13]).
For `O=C1NCc2c1c1c3ccccc3[nH]c1c1[nH]c3ccccc3c21`, the inhibition in assay [1] is -1% (inactive). The fluorescence ratio (interference) in assay [2] is 1 (inactive). The fold change in assay [3] (setting [8]) was 1.15 (inactive); in assay [3] (setting [9]), 0.688. In addition, the figures for the cell count in assay [3] (setting [10]) and in assay [3] (setting [11]) were 1560 and 1350, respectively. The outcome in assay [4] was inactive. Also, the z-score in assay [5] is -0.89 (inactive).
Consider `Cc1ccc(CNc2ncnc3ccc(-c4ccc(CO)o4)cc23)o1`, for which the fold change in assay [3] (setting [8]) is 0.916 (inactive); in assay [3] (setting [9]), 0.52. For the same compound, the cell count in assay [3] (setting [10]) was determined as 7510; in assay [3] (setting [11]), 8210. The z-score was -0.414 (inactive) in assay [6] (setting [12]) and 0.153 in assay [6] (setting [13]).
Take `CC(=O)C1CC[C@H]2[C@@H]3CC=C4CC(O)CC[C@]4(C)[C@@H]3CC[C@]12C` (some centres undefined): the fold change in assay [3] (setting [8]) is 0.983 (inactive); in assay [3] (setting [9]) it was 0.867. In addition, the cell count in assay [3] (setting [10]) is 7780; in assay [3] (setting [11]) it was 7910. For the same compound, the results for the z-score in assay [6] (setting [12]) and in assay [6] (setting [13]) were -0.328 (inactive) and 0.251, respectively.
`N[C@H](C(=O)O)[C@H](Cc1ccccc1)C(=O)O`: the inhibition in assay [1] is -1% (inactive). For the same compound, in assay [2], the fluorescence ratio (interference) is 1 (inactive). Moreover, the fold change was 0.97 (inactive) in assay [3] (setting [8]) and 1.76 in assay [3] (setting [9]). Besides, the figures for the cell count in assay [3] (setting [10]) and in assay [3] (setting [11]) were 10400 and 10700, respectively. Besides, the call in assay [4] was inactive. In assay [5], the z-score was 0.705 (inactive).
In the case of `CCOC(=O)C1=C(C)NC(C)=C(C(=O)OCC)C1c1c(F)c(F)c(F)c(F)c1F`, in assay [1], the inhibition was -5% (inactive). In assay [2], the fluorescence ratio (interference) was 0.9 (inactive). In addition, the fold change in assay [3] (setting [8]) is 1.11 (inactive); in assay [3] (setting [9]), 0.622. The cell count in assay [3] (setting [10]) is 5220; in assay [3] (setting [11]), 4680. In assay [4], the compound was classed as inactive. Besides, the z-score in assay [5] is -0.415 (inactive).
As for `O=C1CN(/N=C/c2ccc(-c3ccc([N+](=O)[O-])cc3)o2)C(=O)N1`, the period change in assay [7] was 0.19 h (inactive). Besides, the fold change is 0.852 (inactive) in assay [3] (setting [8]) and 0.844 in assay [3] (setting [9]). The results for the cell count in assay [3] (setting [10]) and in assay [3] (setting [11]) were 3600 and 4220, respectively. For the same compound, in assay [4], the compound was classed as inactive.
`C1=CCOCc2cc(ccc2OCCN2CCCC2)Nc2nccc(n2)-c2cccc(c2)COC1`: the fold change was 0.848 (inactive) in assay [3] (setting [8]) and 0.685 in assay [3] (setting [9]). In addition, the cell count came out at 776 in assay [3] (setting [10]) and 915 in assay [3] (setting [11]). Further, the values for the z-score in assay [6] (setting [12]) and in assay [6] (setting [13]) were 3.58 (active) and -5.03, respectively.
Take `CC(C)OC(=O)OCOP(=O)(COC(C)Cn1cnc2c(N)ncnc21)OCOC(=O)OC(C)C` (centres undefined): the fold change in assay [3] (setting [8]) is 0.941 (inactive); in assay [3] (setting [9]), 0.831. Also, the cell count in assay [3] (setting [10]) is 7870; in assay [3] (setting [11]) it was 8370. Besides, the results for the z-score in assay [6] (setting [12]) and in assay [6] (setting [13]) were -0.399 (inactive) and 0.463, respectively.
As to `NC(=O)Nc1cc(-c2cccc(F)c2)sc1C(=O)NC1CCCNC1` (centres undefined), the fold change in assay [3] (setting [8]) was 1.01 (inactive); in assay [3] (setting [9]), 0.785. The results for the cell count in assay [3] (setting [10]) and in assay [3] (setting [11]) were 866 and 858, respectively. In addition, the z-score in assay [6] (setting [12]) was -0.543 (inactive); in assay [6] (setting [13]), -2.7.
`Cc1cc(NC(=O)c2cccc(NC(=O)C=CCN(C)C)c2)ccc1Nc1nccc(-c2cccnc2)n1`: the fold change is 0.969 (inactive) in assay [3] (setting [8]) and 0.805 in assay [3] (setting [9]). For the same compound, the values for the cell count in assay [3] (setting [10]) and in assay [3] (setting [11]) were 6190 and 6390, respectively. Moreover, the z-score in assay [6] (setting [12]) is -0.659 (inactive); in assay [6] (setting [13]), 0.143.
